VP16 counter = counter-screen for ROR gamma inhibitors: Gal4-VP16 reporter; Drosophila S2 Gal4-VP16 UAS-luciferase, luminescence, 20 h; Potency, µM (doses to about 53.6 µM), hits mostly inhibitors; hit rate 3.5% among 310,000; AID 2546;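 note: Gal4-VP16 expression switched on by copper sulfate through the metallothionein promoter; nearly all actives have a fitted effect of over 50% in size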
ELG1 DNA repair = blocks ELG1-dependent DNA repair in HEK293T cells; hit rate 2.3% among 330,000; AID 504467; HEK293T ELG1-luciferase reporter, luminescence, 16 h; DNA damage induced by 5-fluorouridine; Potency, µM (doses to about 46.1 µM), most hits filed as inhibitors; note: nearly all actives have a fitted effect of over 55% in size
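Quantitative HTS, concentration-response format. 2,000 cells/well co-treated with 5-fluorouridine and compound, 16 hr in 5% CO2 at 37 °C; ONE-Glo luminescence read after 30 min.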
TDP1 cell noCPT = qHTS for Inhibitors of human tyrosyl-DNA phosphodiesterase 1 (TDP1): qHTS in cells in absence of CPT; DT40 Tdp1-/- hTDP1 cells, no CPT, ATP luminescence, 48 h; AID 686978, 2013; Potency, µM (titrated, usually from 46.2 µM), hits mostly inhibitors; hit rate 15% among 420,000; note: nearly all actives have a fitted effect of over 55% in size
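Stably hTDP1-transfected Tdp1-null chicken DT40 cells were treated with library compounds minus camptothecin and grown for at least 48 hr at 37 °C, after which cellular ATP was quantified by luminescence.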
12-LOX inh = inhibitors of human 12S-lipoxygenase ALOX12. P18054. purified 12hLO, xylenol orange hydroperoxide absorbance. AID 1671190. Potency, µM (highest dose often 108 µM), hits mostly inhibitors. hit rate 1.1% among 580,000
Target sequence (P18054 whole entry, looked up): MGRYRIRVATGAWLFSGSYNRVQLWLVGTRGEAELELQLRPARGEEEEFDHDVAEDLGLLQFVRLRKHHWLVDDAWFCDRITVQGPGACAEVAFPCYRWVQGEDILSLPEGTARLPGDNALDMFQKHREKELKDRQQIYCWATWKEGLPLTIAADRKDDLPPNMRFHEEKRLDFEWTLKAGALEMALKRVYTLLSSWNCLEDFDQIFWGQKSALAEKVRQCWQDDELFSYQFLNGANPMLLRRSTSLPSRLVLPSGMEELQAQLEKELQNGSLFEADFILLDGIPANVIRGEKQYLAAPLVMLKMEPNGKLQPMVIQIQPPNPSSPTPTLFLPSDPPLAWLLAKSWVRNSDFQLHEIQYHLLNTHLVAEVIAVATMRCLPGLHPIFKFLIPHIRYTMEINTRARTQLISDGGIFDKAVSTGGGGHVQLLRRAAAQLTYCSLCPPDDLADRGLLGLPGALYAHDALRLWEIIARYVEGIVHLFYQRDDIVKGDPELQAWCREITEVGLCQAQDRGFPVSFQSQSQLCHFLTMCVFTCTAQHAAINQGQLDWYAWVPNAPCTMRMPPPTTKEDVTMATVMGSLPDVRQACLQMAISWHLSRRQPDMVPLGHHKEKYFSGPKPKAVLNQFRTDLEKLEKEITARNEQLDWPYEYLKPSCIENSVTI
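Hydroperoxide product was detected by ferrous iron/xylenol orange as the 573 to 405 nm absorbance ratio. Arachidonic acid at 40 uM (final) was turned over for 30 min at room temperature by 150 nM human 12hLO, pH 7.0 Hepes buffer, after 15 min compound preincubation.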
RORg inh = inhibitors of mouse ROR gamma transcriptional activity | AID 2551 | Drosophila S2 Gal4-RORgamma UAS-luciferase reporter, 20 h | Potency, µM (top dose mostly 53.6 µM), hits mostly inhibitors | hit rate 5.4% among 310,000 | P51450; note: nearly all actives have a fitted effect of over 60% in size
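Stably transfected Drosophila Schneider cells are the test system, with ROR gamma fused to Gal4 and luciferase under UAS control; luminescence is read after 20 hr of 700 uM copper sulfate induction at ambient temperature.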
TDP1 cell CPT = growth inhibition of DT40 Tdp1-/-;hTDP1 cells with camptothecin (screen for TDP1 inhibitors). Potency, µM (doses to about 46.2 µM), actives largely listed as inhibitors. chicken DT40 Tdp1-/-;hTDP1 cells + 20 nM CPT, ATP luminescence, 48 h. hit rate 12% among 420,000. AID 686979; note: nearly all actives have a fitted effect of over 55% in size
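Cell growth measured by CellTiter-Glo luminescence after a minimum 48 h, 37 C compound exposure with 20 nM CPT in Tdp1-knockout DT40 cells stably expressing hTDP1, seeded 400/well; qHTS titration format.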
Numbers stand for hits; – = inactive; ? = inconclusive; · = no result given; ! = a repeat was not active. Most compounds without a hit are left out; they make up all but 15% or so of the library. Calls come from the whole dose curve; as a rule, active = well fitted curve in the direction sought with a large enough effect; inconclusive = small, poorly fitted or top-dose-only effect, or another doubt; inactive = no such curve, though single readings can be large; an effect the other way counts as inactive or inconclusive.

SMILES	VP16 counter	ELG1 DNA repair	TDP1 cell noCPT	12-LOX inh	RORg inh	TDP1 cell CPT
COc1cccc(/C=N/NC(=O)CSc2ccccc2C)c1OC	–	–	–	–	–	–
CN1CCC[C@@H]1CCNC(=O)c1cccc2c1C(=O)c1ccc(N3CCCC3)cc1S2(=O)=O	·	?	–	?	·	?
CC1CCCC(NC(=S)NC(=O)c2ccco2)C1C (stereo not drawn)	·	–	?	32µM	·	15µM
COc1cc2c(cc1OC)CN(C(=O)CCOc1ccccc1)CC2	–	–	18µM	–	–	?
Nc1cccc2c1C(=O)N(C(=O)/C=C/c1cccc(Br)c1)C2=O	?	–	23µM	–	?	10µM
Cc1ccc(-c2cn3c(n2)CCCC3)cc1	?	–	?	–	8.91µM	?
CNC(=S)N(CCc1c(C)[nH]c2ccc(C)cc12)Cc1cccs1	?	?	?	?	11µM	?
Cc1nn(C)cc1CN(C)C(=O)Cn1nc(C(F)(F)F)c(Br)c1C1CC1	·	·	·	–	·	·
O=S(=O)(c1cccc(Cl)c1Cl)N1CCN(c2nnnn2-c2ccccc2)CC1	·	·	·	–	·	·
FC(F)(F)c1cc(Cl)c2nc(-c3ccco3)c(Cc3ccccc3C(F)(F)F)n2c1	·	·	15µM	10µM	·	?
C[n+]1nc(Nc2ccccc2)sc1-c1ccc(O)cc1	–	–	–	?	–	?
CC(=O)Nc1cccc(NC(=O)c2cc3ccccc3o2)c1	–	?	21µM	–	?	16µM
CCC(CC)C(=O)Nc1c(C(=O)N2CCN(c3ccccc3)CC2)oc2ccccc12	–	?	8.2µM	–	–	20.6µM
O=C(COc1ccccc1)NC1CCN(c2cc(C(F)(F)F)ncn2)CC1	·	·	·	–	·	·
COc1ccc(-c2noc(N3CCN(c4ccc(Cl)cc4)CC3)n2)cc1OC	·	·	–	–	·	–
Cc1cccc(C)c1-n1nnnc1-c1nc2cc3ccccc3cc2[nH]c1=O	·	·	0.73µM	?	·	0.52µM
O=C(Nc1ccc(OC(F)F)cc1)c1n[nH]c(=O)c2ccccc12	·	·	·	–	·	·
Oc1ccc(CN2CCCCC2)nc1-c1ccccc1	–	?	–	–	–	–
COCCn1ncc(N2CCCC(CC(=O)NCc3ccc(F)cc3F)C2)cc1=O (stereo not drawn)	·	·	·	–	·	·
O=C(c1ccccc1F)N1CCCC(c2nn(-c3ccccc3)c(=O)[nH]2)C1 (stereo not drawn)	·	·	·	–	·	·
Cc1cccc(NC(=O)Cn2c(-c3cccc(Cl)c3)nc(C)c(CCO)c2=O)c1C	·	·	·	–	·	·
CCCCCC(=O)NC(=S)Nc1ccc(NC(=O)c2ccco2)cc1	?	–	–	?	10µM	–
COc1ccc(-n2nc(C(=O)NCC(=O)Nc3cccc(Cl)c3)c3ccccc3c2=O)cc1	–	13µM	?	–	–	?
O=Cc1cc([N+](=O)[O-])ccc1N1CCOCC1	–	–	–	–	–	–
Cc1cc(O)ccc1-c1ccc2nncn2c1	·	·	–	–	·	16µM
SMILES	VP16 counter	ELG1 DNA repair	TDP1 cell noCPT	12-LOX inh	RORg inh	TDP1 cell CPT
CC(=O)Oc1ccc2nc(/C=C/c3ccccc3)oc(=O)c2c1	?	–	–	–	6.3µM	–
CCOc1ccc(CCN2C(=O)C(=O)N([C@@H](Cc3ccc(O)cc3)CN3CCC[C@H]3CN3C(=O)C(=O)NC[C@@H]3Cc3ccc(O)cc3)C[C@@H]2Cc2ccc(O)cc2)cc1	·	·	–	–	·	–
NNC(=O)c1ccc(COc2ccc([N+](=O)[O-])cc2)o1	–	?	–	–	–	–
COc1ccc(NC(=S)N(CCc2c(C)[nH]c3ccc(C)cc23)Cc2cccs2)cc1	–	?	?	?	?	16µM
Cc1noc(C)c1C(=O)OCC(=O)Nc1c(F)cccc1F	–	–	18µM	–	?	16µM
O=C(CSc1nc(-c2ccc(F)cc2)[nH]c1-c1ccc(F)cc1)Nc1ccc2c(c1)OCO2	·	·	23.1µM	–	·	16.4µM
NC(=O)COc1ccc(NC(=O)CC23CC4CC(CC(C4)C2)C3)cc1	–	–	–	–	–	–
Cc1nc(-c2ccc(C#N)cc2)cs1	–	–	–	31.6µM!	–	–
Cc1ccc(CN(Cc2ccco2)C(=O)c2oc3ccc(C)cc3c2C)cc1	·	·	14.6µM	–	·	?
CC(C)(C)Nc1nc(C(N)=O)nc(N2CCOCC2)n1	–	–	?	–	–	?
Cc1ccc(O/C=C2/Nn3c(nnc3-c3cc(-c4ccccc4)n[nH]3)S2)cc1	·	·	16µM	·	·	7.1µM
CC(=O)Nc1cc(F)c(F)cc1NC(=O)CCc1c[nH]c2ccccc12	·	·	·	–	·	·
COc1cccc(OC)c1C(=O)Nc1ccc(C(=O)c2ccncc2)cc1	·	–	?	–	·	13µM
Cc1cccc(C(=O)NCc2ccco2)c1C	·	·	·	–	·	·
Cc1ccc(CC2(OCCN(C)C)CCC(C(C)(C)C)CC2)cc1 (stereo not drawn)	·	·	15µM	?	·	18µM
CC(C)c1ccc(CNC(C)c2ccc(S(C)(=O)=O)cc2)cc1 (stereo not drawn)	·	·	·	–	·	·
CN(CC1CCCN(CCc2cccc(C(F)(F)F)c2)C1)C(=O)c1cc2ccccc2o1 (stereo not drawn)	–	–	13µM	?	–	?
c1ccc(-c2nnc3n2N=C(c2ccc4c(c2)OCO4)CS3)nc1	–	–	–	–	–	–
CCCNC(=O)c1ccc2c(c1)N=C(CCC)c1ccccc1S2	·	·	0.73µM	–	·	1.2µM
O=C1CSC(c2cn(-c3ccccc3)nc2-c2cc3ccccc3o2)N1Cc1ccccc1 (stereo not drawn)	–	?	?	–	–	?
COCCN1C(=O)c2ccccc2C(C(=O)NCCCN2CCCC2)C1c1c[nH]c2ccccc12 (stereo not drawn)	–	–	26µM	?	–	?
N#Cc1cc(-c2ccccc2)[nH]c1-c1nccc2ccccc12	?	9.2µM	?	–	10µM	?
O=C(NC(=S)NCC1CCCO1)c1ccccc1[N+](=O)[O-] (stereo not drawn)	–	–	–	?	10µM	–
O=C(O)c1ccc(OCCCCCCOC2CCCCO2)cc1 (stereo not drawn)	–	–	18.4µM	–	–	?
CCOC(=O)C(NC(=O)CC(C)C)(Nc1sc(C)c(CC)c1C#N)C(F)(F)F (stereo not drawn)	–	–	?	–	–	?
SMILES	VP16 counter	ELG1 DNA repair	TDP1 cell noCPT	12-LOX inh	RORg inh	TDP1 cell CPT
O=C(Nc1cnc2ccccn2c1=O)c1ccc(Cl)cc1Cl	?	?	–	?	2.51µM	–
CSc1cccc(N2CC(C(=O)O)CC2=O)c1 (stereo not drawn)	·	·	·	–	·	·
Cc1ccc(/C=N/Nc2nnc(Cl)c3ccccc23)cc1	13µM	?	21µM	–	3.2µM	23µM
CCN(CC)S(=O)(=O)c1ccc(N2CCCC2)c(NC(=O)Cc2cc(OC)c(OC)c(OC)c2)c1	–	–	–	–	–	–
CC(OC(=O)c1ccc(CS(C)(=O)=O)cc1)C(=O)c1ccc(Cl)cc1 (stereo not drawn)	·	·	·	–	·	·
Cc1ccc[n+](CC(=O)c2ccccc2)c1	–	–	·	·	–	·
COc1cc2nc(N(C)C)nc(NC3CCN(C)CC3)c2cc1OC	·	·	4µM	·	·	4.5µM

Assay outcomes: PubChem BioAssay, National Center for Advancing Translational Sciences (NCATS)
